Data on 14 compounds can be found in PubChem BioAssay.

Test [1] is described as follows: inhibitors of TNFa-induced NFkB p65 translocation, primary screen, imaging, HUVEC, MLSMR starter and 10KST1 sets (AID 438).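 Also: compound added about 3h40 before a 20 min TNFalpha stimulation.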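 As to inhibition: signal is the nuclear over cytoplasmic p65 intensity ratio per well.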 The conditions noted are these: HUVEC TNFa-induced p65 nuclear translocation; cell count: measured here: nuclei count (cytotoxicity indicator), at 2.08 µM; inhibition: at 2 µM, stronger effect = higher value, 0% TNFa-plus-vehicle, 100% no-TNFa wells.
Test [2] can be described thus: inhibitors of mutant huntingtin aggregation, primary screen, imaging, exon1htt(103Q)mCFP cells, high-content imaging (AID 483;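 active = visual image review flags a hit and inhibition of aggregation exceeds 20%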;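 also: compound exposure lasted 3 days before fixation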;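 as to nuclei count: percent of the per-plate median nuclei count of sample wells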). The settings on record: exon1htt(103Q)mCFP cell line, aggregate imaging, at 2 µM; inhibition of aggregation: stronger effect = higher value; nuclei count: measured here: cell count, toxicity.
Test [3] is described as follows: inhibitors of E-selectin induction by TNFa, primary screen, imaging, HUVEC, immunofluorescence, MLSMR starter and 10KST1 sets (AID 487;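 active = visually confirmed hit in the image check and inhibition above 20%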;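 as to inhibition: signal is fraction of cell area covered by stained E-selectin grains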;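 as to nuclei count: 100% = median nuclei count of all wells on the same plate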). The settings on record: HUVEC TNFalpha-induced E-selectin immunofluorescence imaging, at 2 µM; inhibition: stronger effect = higher value; nuclei count: measured here: cell number, toxicity.
In test [4] the target is Voltage-gated potassium channel subunit beta-2 (Rattus norvegicus) (UniProt P62483). Nature of the test: KvBeta enzyme negative modulators, primary screen, biochemical, NADPH fluorescence (AID 622;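 active = fluorescence slope higher than the sample average by over 3 SD, cut at about -0.22 in these data, passing the limit was not always enough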;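 also: slope of raw intensity against log time taken from 70 to 1610 s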). The conditions noted are these: recombinant KvBeta, 4-cyanobenzaldehyde reduction, at 10 µM, stronger effect = higher value.
The target is the same in test [5]. In words: KvBeta positive modulators, primary screen, biochemical, NADPH fluorescence (AID 623;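 active = NADPH fluorescence slope more negative than the mean of all samples by about 3 SD, 99.7% confidence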;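 also: fluorescence intensity change per second fitted from 20 to 320 s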). The conditions noted are these: Recombinant KvBeta, NADPH fluorescence decrease slope, 10 min; at 10 µM; stronger effect = lower value.
Test [6] concerns the target Alpha-2C adrenergic receptor (Homo sapiens) (UniProt P18825). In words: modulators of alpha2C/GIRK thallium flux, primary screen, cell-based, HEK293 alpha2C/GIRK1/2 (AID 624;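 active = fluorescence slope after compound addition differing from the mean of all screened samples at 99.7% confidence, in either direction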;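 also: slope of fluorescence ratio to pre-addition baseline per second over 15 to 24 s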). The settings on record: thallium flux BTC fluorescence, at 10 µM, actives lie on both sides.
A short description of test [7]: inhibitors of Sendai virus-induced IRF3 signaling, primary screen, TLR/RLR signaling modifier project, cell-based, Sendai virus stimulus, luciferase, 10K MLSCN set (AID 602276;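 active = inhibition at or above 50% at 10 µM; inactive = inhibition below 50%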;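 also: firefly luciferase from ISG56 promoter only with Renilla not read in this screen; 0% = Sendai virus plus DMSO and 100% = medium plus DMSO without virus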). The conditions noted are these: HEK293 RL24 IRF3 luciferase reporter, at 10 µM, stronger effect = higher value. A general note: In a reporter assay the amount or activity of a reporter protein is the signal.

Test [8] can be described thus: inhibitors of poly I:C-induced TLR3 signaling, primary screen, cell-based, poly I:C stimulus, luciferase, 10K MLSCN set (AID 602277;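 active = inhibition of the reporter signal at or above 50%; inactive = inhibition below 50%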). The settings on record: HEK293-TLR3 RL24 IRF3 luciferase reporter, at 10 µM, stronger effect = higher value.

Calls of active or inactive are those of the source.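 The calls were made as follows, unless noted: active = inhibition above 20% together with a positive visual image hit; inconclusive = visual image hit but inhibition not above 20%; inactive = no visual image hit.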

Alpha-2C adrenergic receptor (Homo sapiens), sequence (P18825 whole entry, looked up): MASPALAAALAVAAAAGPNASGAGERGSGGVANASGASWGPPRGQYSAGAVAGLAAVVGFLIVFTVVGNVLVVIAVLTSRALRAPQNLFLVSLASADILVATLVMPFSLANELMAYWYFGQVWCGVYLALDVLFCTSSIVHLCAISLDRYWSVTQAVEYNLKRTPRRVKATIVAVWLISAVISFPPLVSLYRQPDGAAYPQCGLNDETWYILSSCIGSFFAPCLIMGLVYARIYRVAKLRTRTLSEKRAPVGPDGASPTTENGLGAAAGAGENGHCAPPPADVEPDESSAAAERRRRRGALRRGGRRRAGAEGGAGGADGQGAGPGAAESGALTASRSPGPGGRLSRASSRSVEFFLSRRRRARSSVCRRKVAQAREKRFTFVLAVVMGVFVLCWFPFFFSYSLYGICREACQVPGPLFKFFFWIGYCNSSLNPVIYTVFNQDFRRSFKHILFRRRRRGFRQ
Voltage-gated potassium channel subunit beta-2 (Rattus norvegicus), sequence (P62483 whole entry, looked up): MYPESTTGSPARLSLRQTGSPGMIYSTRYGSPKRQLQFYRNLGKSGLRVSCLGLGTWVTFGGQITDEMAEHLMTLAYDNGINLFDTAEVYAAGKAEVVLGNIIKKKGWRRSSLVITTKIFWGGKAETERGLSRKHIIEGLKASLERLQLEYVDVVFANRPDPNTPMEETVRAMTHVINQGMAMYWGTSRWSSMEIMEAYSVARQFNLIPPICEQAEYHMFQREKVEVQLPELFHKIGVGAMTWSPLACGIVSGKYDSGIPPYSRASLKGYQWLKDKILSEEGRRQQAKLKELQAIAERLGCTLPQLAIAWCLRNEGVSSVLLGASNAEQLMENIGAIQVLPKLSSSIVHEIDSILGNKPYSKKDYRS

Take `Cc1c(N(C)C)nc2ccccc2c1N`: the cell count in test [1] came to 575. Further, the inhibition – broadly, the drop in the measured response relative to a control, in per cent – in test [1] is -3.8% (inactive); in test [3], 42.5% (inactive); in test [7] it was 13.7% (inactive); in test [8], 20.7% (inactive). Further, the inhibition of aggregation in test [2] is -19.4% (inactive). Besides, the nuclei count in test [2] was determined as 99.7%; in test [3] it was 81.2%. For the same compound, the fluorescence slope in test [4] is -0.361 (inactive). In test [5], the NADPH fluorescence slope is -1.5e-05 (inactive). Further, the slope in test [6] was 0.00599 (inactive).
Turning to `Cc1ccc(OCCC(=O)OCC(=O)C(C)(C)C)cc1`, the cell count in test [1] stood at 542. Moreover, the inhibition in test [1] was -8.3% (inactive); in test [3], -9.5% (inactive); in test [7], 12.7% (inactive); in test [8] it was 27.5% (inactive). The inhibition of aggregation in test [2] is -6.7% (inactive). Besides, the nuclei count is 101% in test [2] and 131% in test [3]. For the same compound, the fluorescence slope in test [4] is -0.365 (inactive). Besides, the NADPH fluorescence slope in test [5] is -5.3e-05 (inactive). Further, the slope in test [6] is 0.0062 (inactive).
Turning to `O=C(NCC12CC3CC(C1)CC(CNC(=O)N1CCCC1)(C3)C2)N1CCCC1`, the cell count in test [1] amounted to 633. Further, the inhibition in test [1] is 2.2% (inactive); in test [3] it was -37.7% (inactive); in test [7], 19.1% (inactive); in test [8] it was 22.9% (inactive). Moreover, in test [2], the inhibition of aggregation is 3.3% (inactive). For the same compound, the values for the nuclei count in test [2] and in test [3] were 92.2% and 112%, respectively. The fluorescence slope in test [4] was -0.463 (inactive). The NADPH fluorescence slope in test [5] is -6e-05 (inactive). In addition, the slope in test [6] was 0.00588 (inactive).
As to `Cc1ccccc1OCCn1c(=O)oc2ccccc21`, the cell count in test [1] was found to be 316. Further, the inhibition in test [1] was -4.7% (inactive); in test [3] it was -43.9% (inactive); in test [7], 5.52% (inactive); in test [8], -6.56% (inactive). The inhibition of aggregation in test [2] was -1.9% (inactive). In addition, the nuclei count in test [2] was 144%; in test [3], 128%. Moreover, the fluorescence slope in test [4] was -0.353 (inactive). The NADPH fluorescence slope in test [5] was -8e-06 (inactive). The slope in test [6] is 0.00518 (inactive).
As for `CCC(Sc1ncccc1C(=O)O)C(=O)N1CCCC1` (centres undefined), the cell count in test [1] stood at 597. Moreover, the inhibition in test [1] was 10% (inactive); in test [3], 5% (inactive); in test [7], 5.91% (inactive); in test [8], 15.4% (inactive). For the same compound, in test [2], the inhibition of aggregation is 32.9% (inactive). Moreover, the nuclei count in test [2] is 93.4%; in test [3], 116%. Also, the fluorescence slope in test [4] is -0.372 (inactive). For the same compound, in test [5], the NADPH fluorescence slope was -4.6e-05 (inactive). Further, the slope in test [6] was 0.00559 (inactive).
As to `CCN=C1SC(CC(=O)Nc2ccccc2OCC)C(=O)N1CC` (centres undefined), the cell count in test [1] was 613. For the same compound, the inhibition in test [1] was -14.1% (inactive); in test [3] it was 0.9% (inactive); in test [7], 12.4% (inactive); in test [8] it was 20.8% (inactive). Moreover, the inhibition of aggregation in test [2] is -12.5% (inactive). Besides, the nuclei count in test [2] came out at 100%; in test [3], 92.3%. For the same compound, the fluorescence slope in test [4] was -0.488 (inactive). Moreover, in test [5], the NADPH fluorescence slope is -3.2e-05 (inactive). The slope in test [6] was 0.00493 (inactive).
For `CCc1ccc(N2CC(C(=O)OCC(=O)Nc3cc(C)on3)CC2=O)cc1` (centres undefined), the cell count in test [1] was found to be 465. In addition, the inhibition in test [1] was 5.3% (inactive); in test [3], -6.8% (inactive); in test [7] it was 5.09% (inactive); in test [8] it was 20.1% (inactive). The inhibition of aggregation in test [2] is -4.7% (inactive). Moreover, the nuclei count in test [2] is 102%; in test [3], 92.3%. Further, the fluorescence slope in test [4] was -0.368 (inactive). For the same compound, in test [5], the NADPH fluorescence slope is -2.5e-05 (inactive). The slope in test [6] was 0.00565 (inactive).
In the case of `CCCC(=O)OCCn1c(Br)nc2c1c(=O)[nH]c(=O)n2C`, the cell count in test [1] is 627. In addition, the inhibition in test [1] is -9.1% (inactive); in test [3] it was -46.5% (inactive); in test [7], 20.4% (inactive); in test [8], 15.6% (inactive). Also, the inhibition of aggregation in test [2] was -10% (inactive). Also, the values for the nuclei count in test [2] and in test [3] were 127% and 121%, respectively. For the same compound, the fluorescence slope in test [4] is -0.509 (inactive). The NADPH fluorescence slope in test [5] is -3.2e-05 (inactive). Besides, the slope in test [6] was 0.00531 (inactive).
As for `COc1ccccc1C(=O)Nc1ccc(S(=O)(=O)N2CCCC2)cc1`, the cell count in test [1] is 676. Also, the inhibition is 2.2% (inactive) in test [1], -22.4% (inactive) in test [3], 8.65% (inactive) in test [7] and -0.301% (inactive) in test [8]. The inhibition of aggregation in test [2] was 7.3% (inactive). The nuclei count was found to be 114% in test [2] and 108% in test [3]. In test [4], the fluorescence slope is -0.584 (inactive). Moreover, in test [5], the NADPH fluorescence slope was -2.5e-05 (inactive). In addition, the slope in test [6] is 0.0037 (inactive).
As for `CCN1CCCC1CN=Cc1c(O)n(-c2ccccc2)c(=O)c2ccccc12` (centres undefined), in test [1], the cell count is 609. Further, the inhibition is -0.3% (inactive) in test [1], -12.1% (inactive) in test [3], -6.81% (inactive) in test [7] and 16.9% (inactive) in test [8]. Besides, in test [2], the inhibition of aggregation is -8.1% (inactive). Moreover, the nuclei count in test [2] is 109%; in test [3] it was 97.6%. In test [4], the fluorescence slope is -0.598 (inactive). Moreover, the NADPH fluorescence slope in test [5] is -2e-05 (inactive). Further, in test [6], the slope is 0.00513 (inactive).
Turning to `O=C(CCn1c(=S)[nH]c2ccccc2c1=O)NCC1CCCO1` (centres undefined), in test [1], the cell count was 491. The inhibition was 9.4% (inactive) in test [1], 8% (inactive) in test [3], 8.18% (inactive) in test [7] and 2.45% (inactive) in test [8]. For the same compound, the inhibition of aggregation in test [2] was 6% (inactive). Further, the nuclei count in test [2] stood at 99.2%; in test [3], 109%. In addition, in test [4], the fluorescence slope is -0.622 (inactive). In test [5], the NADPH fluorescence slope was -8.8e-06 (inactive). Moreover, in test [6], the slope was 0.0038 (inactive).
Take `CCOC(=O)N1CCN(C(=O)CSc2nnc(Cc3ccccc3)o2)CC1`: the cell count in test [1] was 645. The inhibition in test [1] was -6.9% (inactive); in test [3] it was -53.8% (inactive); in test [7], 2.23% (inactive); in test [8] it was 10.9% (inactive). For the same compound, the inhibition of aggregation in test [2] is 10.1% (inactive). In addition, the nuclei count in test [2] worked out at 123%; in test [3], 102%. The fluorescence slope in test [4] was -0.525 (inactive). In test [5], the NADPH fluorescence slope was -3.6e-05 (inactive). Further, in test [6], the slope was 0.00629 (inactive).
Turning to `O=C(CN1CCN(c2ccccn2)CC1)N1c2ccccc2CCc2ccccc21`, the cell count in test [1] amounted to 568. Also, the inhibition in test [1] is 3.3% (inactive); in test [3] it was 46.8% (inactive); in test [7], 13% (inactive); in test [8] it was 15.9% (inactive). Besides, the inhibition of aggregation in test [2] is -0.5% (inactive). Besides, the nuclei count was 103% in test [2] and 99.5% in test [3]. Further, the fluorescence slope in test [4] was -0.341 (inactive). Further, in test [5], the NADPH fluorescence slope was -5.2e-05 (inactive). Further, the slope in test [6] is 0.0046 (inactive).
For the compound `Cc1ccc(-c2nnc3c4ccccc4c(C)nn23)cc1NC(=O)c1ccco1`, in test [1], the cell count was found to be 641. Moreover, the inhibition is -11% (inactive) in test [1], -106% (inactive) in test [3], -0.847% (inactive) in test [7] and -4.54% (inactive) in test [8]. Also, the inhibition of aggregation in test [2] is 17.5% (inactive). Moreover, the nuclei count was 102% in test [2] and 115% in test [3]. The fluorescence slope in test [4] was -0.602 (inactive). In addition, the NADPH fluorescence slope in test [5] is 2.3e-05 (inactive). Further, the slope in test [6] was 0.00729 (inactive).
